# Test results published in PubChem BioAssay (NCI).
# This is part of a sample that, as a whole, favours compounds with a hit. Of some 83,000 tested, about 20% had one in any assay.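 Growth was measured after 48 h exposure to one concentration of compound in 96-well plates. Values under 10 count as active.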 A number with no mark means an inactive call. Active and inactive are the calls of the source.
# Tested on: HT29 colon
# Assay: NCI-60 one-dose screen, 48 h (100 = growth as untreated, 0 = no growth, -100 = all killed)
# Conditions: 10 µM unless noted
row,SMILES,growth
1,CCOC(=O)c1c(Nc2ccccc2)nn2c(N)c(C#N)c(-c3ccccc3)nc12,92.1%
2,COC(=O)c1ccc(NC(=S)N2CCc3ccc([N+](=O)[O-])cc3C2)cc1O,109%
3,CCCC(=O)NC(c1cccc(N(C)C)c1)c1cc(C)c2cccnc2c1O (centres undefined),91.6%
4,COc1cc(/C=C/C(=O)c2cc(OC)c(OC)c(OC)c2)ccc1Oc1nc(NCCO)nc(N2CCOCC2)n1,-21.5% (active)
5,CS(=O)(=O)c1ccc(-n2cc(/C=C/C(=O)c3ccc(NC(=O)CO[N+](=O)[O-])cc3)c(-c3ccc(Cl)cc3)n2)cc1,108%
6,Cc1cc2nc3c4cc(Cl)ccc4n(CC(=O)NCCN(C)C)c3nc2cc1C,-75.5% (active)
7,Cc1cc2nc3c4cc(Cl)ccc4n(CC(=S)NCCN(C)C)c3nc2cc1C,-32% (active)
8,NS(=O)(=O)c1ccc(Nc2nc(SCC(=O)c3ccc(Cl)cc3)nc3ccccc23)cc1,105%
9,Clc1ccc2oc3c(NCCCN4CCOCC4)c4ccccc4nc3c2c1,14%
10,Cc1ccc(/C=C/c2nn3c(-c4ccco4)nnc3s2)cc1C,109%
11,N=C1CC(=O)NN1C(=O)CSc1nc2sc3c(c2c(=O)n1-c1ccc(Cl)cc1)CCCC3,126%
12,O=C(NNc1nc2cc(F)ccc2n2c(CN3CC4(COC4)C3)ccc12)c1cnccn1,28.6%
13,COc1cc2nc(-c3ccc(C)cc3)cc(OCCCNCC3CCCO3)c2cc1OC (centres undefined),21.3%
14,CS(=O)(=O)c1ccc(-c2nc3ccccn3c2C=Nc2ccc(Cl)cc2)cc1,75.7%
15,C#Cc1nc(C2=C(C)C(=O)/C(=N/OC(C)=O)C2)cs1,115%
16,CSCCC(C(=O)O)N1C(=O)/C(=C/c2ccc(O)c(O)c2)SC1=S (centres undefined),105%
17,CC(=NNc1ncnc2ccccc12)c1ccc(S(C)(=O)=O)cc1,112%
18,Nc1c(C(=O)c2ccc(Br)cc2)oc2nc(-c3cnccn3)cc(-c3cccs3)c12,111%
19,COc1cc(-c2nc3ccc(-c4nnc(SCC(=O)Nc5ccc(C(C)=O)cc5)o4)cc3[nH]2)cc(OC)c1OC,108%
20,N#Cc1nc(-c2ccccc2)oc1S(N)(=O)=O,43.8%

row,SMILES,growth
1,O=C(CN1C(=O)/C(=C/c2ccccc2)SC1=S)N1CCOCC1,112%
2,Nc1ncc(-c2ccc3ncnc(N4CCc5cc(F)c(Cl)cc54)c3c2)cc1CO,12.7%
3,Cc1ccc(C(=O)Nc2cccc(C(F)(F)F)c2)cc1Nc1nc(-c2cnccn2)nc2c1cnn2C,32.9%
4,Clc1ccc2c(NCCCn3ccnc3)c3oc4ccc(Cl)cc4c3nc2c1,80.9%
5,CN(C)CCCNc1c2ccc(Cl)cc2nc2c1oc1ccc(Cl)cc12,-45.6% (active)
6,O=C(N/N=C/c1ccc[nH]1)c1[nH]c2ccc(Br)cc2c1-c1ccccc1,6.16% (active)
7,C#Cc1nc(C2=C(C)/C(=N/OCc3ccccc3)CC2)cs1,67%
8,N#Cc1ccc(C(=O)CSc2nc(Nc3ccc(S(N)(=O)=O)cc3)c3ccccc3n2)cc1,112%
9,C=CCn1c(SCC(=O)c2ccccc2)nnc1-c1c[nH]c2ccccc12,112%
10,Cc1cc(=O)oc2cc(OCCCOc3ccc(/C=C/C(=O)Nc4ccc(Cl)cc4)cc3)ccc12,98.1%
11,O=C(c1ccc(Cl)cc1)C1[C@H](c2ccc(Cl)cc2)[C@@H](c2ccccc2)NC12C(=O)Nc1ccc(Br)cc12 (some centres undefined),0.232% (active)
12,C[C@@H](Nc1c(C#N)cnc2ccc(-c3cnc(N)nc3)cc12)c1ccccc1,18.7%
13,CCN1C(=S)N(CC)C2C1NN=C1SC(c3ccccc3)=CC(=O)N12 (centres undefined),106%
14,CC(C)(O)c1cncc(-c2ccc3ncnc(N4CCc5cc(F)c(Cl)cc54)c3c2)c1,20.8%
15,CC(C)(C)Nc1nc2c(OCCc3ccccc3)cccn2c1-c1ccccc1Cl,-47.3% (active)
16,COc1ccc(/C=N/NC(=O)c2[nH]c3ccc(Br)cc3c2-c2ccccc2)s1,0.251% (active)
17,OC1CCN(CCCOc2c3ccccc3nc3c2oc2ccc(Cl)cc23)CC1,1.25% (active)
18,Cc1sc2c(c1C)c(=O)nc1c(-c3nc(-c4ccc(F)cc4)no3)n[nH]n12,110%
19,CC(C)(C)Nc1nc2c(OCCc3ccccc3)cccn2c1-c1cccc(F)c1,-14.2% (active)
